Where a chain is given by its changes, count along the chain named. Over roughly 5,800 sequences, “enrichment r” has its median near 0.54; the highest 2% begin near 16. Many of the other results were omitted from the sample, so the highest values are more common in it than they were.
B1: chr1:173734013:173734119:+|CDS|ENSG00000076321|unk|FALSE|unique (ssRNA)
RNA: GGGAGUUCUACAGUCCGACGAUCCAUUGACGAGAGGGCUAUGGAAUUACUGAUUGACUUUGCGUAUACCUCCCAGAUAACAGUAGAAGAGGGCAAUGUUCAGACUCUUCUGCCAGCUGCUUGCCUCCUCCAGCUGGCAGAAAUCAACAGAGGAUUGAGCAUCA
B2: chr10:73251842:73251943:-|CDS|ENSG00000182180|msi1|FALSE|unique (ssRNA)
RNA: GGGAGUUCUACAGUCCGACGAUCUCGGCCGUUCUACCGCAUUGUGGCUGCUCACAACAAGUGUCCCAGGGAUGGCCGUUUCGUAGAGCAGCUGGGCUCCUAUGAUCCAUUGCCCAACAGUCAUGGAGAAAAACUCGUUGCCCUCAACAGAGGAUUGAGCAUCA
B3: chr7:44121865:44121972:-|CDS|ENSG00000106628|unk|FALSE|unique (ssRNA)
RNA: GGGAGUUCUACAGUCCGACGAUCGUGCCAGUGGCAACCUACACCAACUCCUCACAACCCUUCCGGCUAGGAGAGCGCAGCUUUAGCCGGCAGUAUGCCCACAUUUAUGCCACCCGCCUCAUCCAAAUGAGACCCUUCCUGGAGCAACAGAGGAUUGAGCAUCA
B4: chr6:31137533:31137950:-|three_prime_utr|ENSG00000204538|control|control|control (ssRNA)
RNA: GGGAGUUCUACAGUCCGACGAUCGCAUCUCCAGGCACCCACGCCCUCUCCACCCUCUGAUUCCCCGUGAAUUCUUCCCAAUUUAGCCUGUCUCCUUAAACCUCUUCCUCAUUCCCUCGGUUUUAUUCUGAACCCGUAAGGUGGCAACAGAGGAUUGAGCAUCA
B5: chr1:214663888:214664008:+|3pUTR|ENSG00000117724|msi1|FALSE|bound_elsewhere (ssRNA)
RNA: GGGAGUUCUACAGUCCGACGAUCAGGAGAAAACAAUUCCUUAGAAGUCUUAAAUAUAUUGUACUCUUUAGAUCUCCCAUGUGUAGGUAUUGAAAAAGUUUGGAAGCACUGAUCACCUGUUAGCAUUGCCAUUCCUCUACUGCACAACAGAGGAUUGAGCAUCA
B6: ENSG00000070961:be:win_251|CDS|ENSG00000070961|bound_else_gene|NA|bound_elsewhere_windowed (ssRNA)
RNA: GGGAGUUCUACAGUCCGACGAUCUGUUUGGAAAGAAUUUUAUACCUCCUAAAAAGCCAAAAACCUUUCUUCAAUUAGUAUGGGAAGCAUUACAAGAUGUCACUUUAAUUAUAUUAGAAAUUGCAGCCAUAGUAUCAUUGGGCCCAACAGAGGAUUGAGCAUCA
B7: chr12:89642165:89642281:-|CDS|ENSG00000070961|unk|FALSE|bound_elsewhere (ssRNA)
RNA: GGGAGUUCUACAGUCCGACGAUCGCCAAAAACCUUUCUUCAAUUAGUAUGGGAAGCAUUACAAGAUGUCACUUUAAUUAUAUUAGAAAUUGCAGCCAUAGUAUCAUUGGGCCUUUCUUUUUAUCAGCCUCCAGAAGGGGAUAACAACAGAGGAUUGAGCAUCA
B8: ENSG00000136451:be:win_2501|3pUTR|ENSG00000136451|bound_else_gene|NA|bound_elsewhere_windowed (ssRNA)
RNA: GGGAGUUCUACAGUCCGACGAUCUCCCAAUCAGAGCCUGUUGAUAUUACAACAGGGACAGAUGUGUUAGUUGCUCACUAGAGUUUAUGUCUUAUAUUAAAUUGUAUACAGUUUUUAUUCUAACCACUAACUAGGUAGUGUAUGCAACAGAGGAUUGAGCAUCA
B9: chr6:57184343:57184440:+|3pUTR|ENSG00000112208|msi1_unk|FALSE|overlapping (ssRNA)
RNA: GGGAGUUCUACAGUCCGACGAUCUCUUCAGUUUUGUGAAUAACAAAACUAGCAAUAUUUUAAUUAUCUAUCUAGAGAUUUUUUAGAUUGAAUUCUUGUCUUGUACUAGGAUCUAGCAUAUUUCACUAUUCUGUGGAUGAAUACCAACAGAGGAUUGAGCAUCA
B10: chr13:110149936:110150037:-|3pUTR|ENSG00000187498|msi1|FALSE|unique (ssRNA)
RNA: GGGAGUUCUACAGUCCGACGAUCUUCUUGUAUUAUAAUUAAUUUUCUACCCCCAGAGAUAAAUGUUUGUUUAUAUCACUGUCUAGCUGUUUCAAAAUUUAGGUCCCUUGGUCUGUACAAAUAAUAGCAAUGUAAAAAUGGUUUCAACAGAGGAUUGAGCAUCA
B11: chr13:110149936:110150037:-|3pUTR|ENSG00000187498|msi1|total|mutant (ssRNA)
RNA: B10 RNA with U83C, A84C, U99C, A100C, U124C, A125C
B12: ENSG00000136451:be:win_2451|3pUTR|ENSG00000136451|bound_else_gene|NA|bound_elsewhere_windowed (ssRNA)
RNA: GGGAGUUCUACAGUCCGACGAUCUUUAAAUUGGAAGACGCUGGAGGCACUGGGAUGUGAUAUGCCCCUCUCUCUCCCAAUCAGAGCCUGUUGAUAUUACAACAGGGACAGAUGUGUUAGUUGCUCACUAGAGUUUAUGUCUUACAACAGAGGAUUGAGCAUCA
B13: chr1:214663888:214664008:+|3pUTR|ENSG00000117724|msi1|total|mutant (ssRNA)
RNA: B5 RNA with U41C, A42C, U68C, A69C, U83C, A84C, U120C, A121C
B14: chr9:76611375:76614569:-|three_prime_utr|ENSG00000106772|control|control|control (ssRNA)
RNA: GGGAGUUCUACAGUCCGACGAUCAUGUUACCUUUUUCCACUUUGCACUACCUGGUGCCAUUCUAAAUUUCUAAGGGGAAAAAUAGAAAGUUUGUUUACUCUUAAGAUAUUUUAUGAAAUUGUGUGUACUUUCCUAUUUUGCCACAACAGAGGAUUGAGCAUCA
B15: ENSG00000136451:be:win_2551|3pUTR|ENSG00000136451|bound_else_gene|NA|bound_elsewhere_windowed (ssRNA)
RNA: GGGAGUUCUACAGUCCGACGAUCUCACUAGAGUUUAUGUCUUAUAUUAAAUUGUAUACAGUUUUUAUUCUAACCACUAACUAGGUAGUGUAUGCCCCUUCAGAACAUGCAGAGUGUAUCUUUUUUUAAAUUUCUCCUUCCGUUCAACAGAGGAUUGAGCAUCA
B16: ENSG00000070961:be:win_301|CDS|ENSG00000070961|bound_else_gene|NA|bound_elsewhere_windowed (ssRNA)
RNA: GGGAGUUCUACAGUCCGACGAUCUUAGUAUGGGAAGCAUUACAAGAUGUCACUUUAAUUAUAUUAGAAAUUGCAGCCAUAGUAUCAUUGGGCCUUUCUUUUUAUCAGCCUCCAGAAGGGGAUAAUGCACUUUGUGGAGAAGUUCAACAGAGGAUUGAGCAUCA
B17: ENSG00000069329:stop:overlap|stop_codon|ENSG00000069329|stop_codon|NA|stop_codon (ssRNA)
RNA: GGGAGUUCUACAGUCCGACGAUCUGGAGAAGGGGCCCCACAGACCGUUCGGGAUUAAGACCAGCCCGAUUUGGCCUGCGGGAUAGGGGACAGCAGGAGGAAGGCCGCGGGCAGGCUGAUCCGGGCCGGGGUGGGCGGCGGCUCCAACAGAGGAUUGAGCAUCA
B18: chr16:58599380:58599482:-|5pUTR|ENSG00000125107|unk|total|mutant (ssRNA)
RNA: GGGAGUUCUACAGUCCGACGAUCCAGAACAGAGUAAGACCCCUGGUAAAGAAGAACUGAAGAUAUUAUACAGAUACCAGAUACCGCCUAAUUACAAAGAAAGCAUUAACCUGCCUCUGAGGUGACUAAAGGGGAAUAAUGGUGCAACAGAGGAUUGAGCAUCA
B19: chr11:113276125:113276317:+|3pUTR|ENSG00000149294|msi1|FALSE|unique (ssRNA)
RNA: GGGAGUUCUACAGUCCGACGAUCGUCCGUGUAAAAUAGCUGCCUUUUAUUUUUUAAGGUAACAAAUACCACCUAGAGGUAGGUAGGAUCAUCCCACGCUUGCUUUAGCACAGGACAACUUUACAAAACAUGAUUGUUUACAGCCAACAGAGGAUUGAGCAUCA
B20: chr14:53038166:53038268:-|3pUTR|ENSG00000100523|unk|total|mutant (ssRNA)
RNA: GGGAGUUCUACAGUCCGACGAUCGAGCUUUUGGCAGAGUCUUCGGGGUUUUCCCGGUAUAAAAUCAUAUCAGCGAAGAGAGCCCGUUUGAUUUCUUUUCCCAGUUGGAUGCCUUUUAUUUAUUUCUCUUGCCUGAUUGCUCUACAACAGAGGAUUGAGCAUCA
B21: chr2:39051162:39051270:-|CDS|ENSG00000115904|unk|total|mutant (ssRNA)
RNA: GGGAGUUCUACAGUCCGACGAUCAAAUAUAUUCCGUCGCACCGCCGAUAUACAUGAACUCCGUGUAAAGUUACUGGGCCAUACCGAAGAUACAGCCGAAAUGACAGAUGAAGGCAGUCCCCAUCCACCCGCCGGAAGCUGCUUCAACAGAGGAUUGAGCAUCA
B22: chr9:96818597:96818698:-|CDS|ENSG00000196597|unk|FALSE|unique (ssRNA)
RNA: GGGAGUUCUACAGUCCGACGAUCGGAGAAACCAUUCGAAUGUCAUGAAUGUGGGAAAUCUUUUAACUAUAAGUCAAUCCUCAUAGUGCAUCAGAGAACUCACACAGGGGAGAAACCUUUUGAAUGUAAUGAAUGCGGGAAAUCCAACAGAGGAUUGAGCAUCA

target: MSI1 full-length (mouse, UniProt Q61474 1-362); assay: nsRBNS (natural sequence RNA bind-n-seq); RBNS binding buffer (assumed for nsRBNS): 25 mM Tris pH 7.5, 150 mM KCl, 3 mM MgCl2, 0.01% Triton X-100, 500 ug/ml BSA, 20 U/ml SUPERase-In, 4 C; UNK is unkempt and MSI1 is Musashi-1; names of the RNAs are library labels; protein concentration not given here; high values mean tight binding
Sequence (Q61474 whole entry): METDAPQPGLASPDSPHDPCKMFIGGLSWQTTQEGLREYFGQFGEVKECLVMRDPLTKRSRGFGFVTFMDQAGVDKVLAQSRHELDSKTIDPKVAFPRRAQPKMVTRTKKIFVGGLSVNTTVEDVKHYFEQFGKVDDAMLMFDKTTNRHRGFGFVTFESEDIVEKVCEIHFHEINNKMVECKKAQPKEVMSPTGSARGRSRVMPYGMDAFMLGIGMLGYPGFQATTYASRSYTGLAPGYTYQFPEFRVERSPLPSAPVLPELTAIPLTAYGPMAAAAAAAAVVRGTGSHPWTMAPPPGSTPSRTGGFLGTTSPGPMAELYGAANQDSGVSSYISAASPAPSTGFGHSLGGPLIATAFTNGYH

Binder	binding signal [enrichment R]
B1	1.23
B2	0.318
B3	0.629
B4	0.944
B5	16.4
B6	17.2
B7	9.09
B8	25.2
B9	4.43
B10	30.3
B11	3.28
B12	1.47
B13	0.406
B14	1.45
B15	10.4
B16	9.77
B17	0.367
B18	0.791
B19	0.716
B20	0.36
B21	0.566
B22	0.426
